# Records with an inconclusive call do not appear. Active and inactive are the calls of the source. Rule for the calls: active = hit-call score of the fitted dose curve at least 0.9, where 1 is the maximum; inconclusive = response in the unintended direction; inactive = score below 0.9.
# Target: AR (gene 367) (UniProt P10275)
# Experiment: ACEA_AR_antagonist_80hr: ACEA Biosciences xCELLigence Real-Time Cell Analysis on Androgen Receptor Antagonism for Proliferation (AID 2283787);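 note: 22Rv1 human prostate cancer cells with growth followed by electrical impedance; hits lower the impedance growth signal relative to DMSO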
# Method in brief: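 Impedance readout (RT-CES), 80 h post-dose; loss-of-signal vs DMSO baseline. 22Rv1 cells in assay medium. Compounds: 8-pt 1:4 series, max 100 uM final, up to 0.5% DMSO; n = 2.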
# Chain of AR (gene 367) (P10275 whole entry, looked up): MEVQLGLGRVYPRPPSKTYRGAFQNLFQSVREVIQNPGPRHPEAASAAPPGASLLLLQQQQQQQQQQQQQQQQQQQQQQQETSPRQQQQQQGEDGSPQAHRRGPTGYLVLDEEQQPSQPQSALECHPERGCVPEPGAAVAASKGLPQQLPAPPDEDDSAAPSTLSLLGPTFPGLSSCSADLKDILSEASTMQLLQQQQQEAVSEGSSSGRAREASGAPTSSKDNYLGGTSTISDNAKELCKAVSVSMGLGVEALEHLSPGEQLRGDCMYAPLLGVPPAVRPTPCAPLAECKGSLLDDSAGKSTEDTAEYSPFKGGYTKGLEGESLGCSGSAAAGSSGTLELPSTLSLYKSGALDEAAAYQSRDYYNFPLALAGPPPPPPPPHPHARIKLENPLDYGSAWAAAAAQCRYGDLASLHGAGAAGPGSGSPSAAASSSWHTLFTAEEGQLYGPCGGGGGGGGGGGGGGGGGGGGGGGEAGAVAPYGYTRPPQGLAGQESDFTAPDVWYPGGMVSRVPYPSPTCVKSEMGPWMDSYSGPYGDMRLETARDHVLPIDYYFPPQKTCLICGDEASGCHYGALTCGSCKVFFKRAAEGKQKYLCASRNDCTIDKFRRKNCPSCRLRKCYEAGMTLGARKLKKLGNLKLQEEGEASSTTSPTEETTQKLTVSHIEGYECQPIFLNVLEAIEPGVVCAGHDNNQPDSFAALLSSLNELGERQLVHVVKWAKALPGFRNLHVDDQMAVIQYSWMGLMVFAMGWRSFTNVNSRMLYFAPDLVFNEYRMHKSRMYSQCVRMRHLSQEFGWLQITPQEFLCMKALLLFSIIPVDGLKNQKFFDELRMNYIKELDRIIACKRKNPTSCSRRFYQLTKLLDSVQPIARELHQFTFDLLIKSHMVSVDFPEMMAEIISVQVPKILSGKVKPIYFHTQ
Structure (SMILES),AC50,outcome
NC(=NCCCCCCN=C(N)/N=C(\N)Nc1ccc(Cl)cc1)/N=C(\N)Nc1ccc(Cl)cc1,9250 nM (active),
O=C(c1ccccc1)c1ccccc1,,inactive
Cc1cc(C(=C2C=CC(=Nc3ccc(S(=O)(=O)O)cc3)C=C2)c2ccc(Nc3ccc(S(=O)(=O)O)cc3)cc2)cc(S(=O)(=O)O)c1N,,inactive
CN(Cc1cnc2nc(N)nc(N)c2n1)c1ccc(C(=O)N[C@@H](CCC(=O)O)C(=O)O)cc1,390 nM (active),
CC(=O)Nc1ccc(O)cc1,,inactive
CCCCc1ccc2ccccc2c1S(=O)(=O)O,,inactive
CC(C)[C@@H]1CC[C@@H](C)C[C@H]1O,480 nM (active),
CCCCCCc1ccc(N)cc1,,inactive
CCCCCCCCCC=CCC1CC(=O)OC1=O (stereo unspecified),,inactive
COc1cc([N+](=O)[O-])ccc1N,2990 nM (active),
CC(O)COc1ccccc1 (stereo unspecified),,inactive
